Our source for the Potency, activity change, positive = activation and outcome values is PubChem BioAssay (Tox21).

Unmarked numbers belong to inactive results. Results filed as inconclusive are left out. Activity calls are given as the source filed them. Unless noted, calls come from the whole dose curve; as a rule, active = well fitted curve in the direction sought with a large enough effect in the repeat runs; inconclusive = weak or mixed curves; inactive = no such curve, though single readings can be large; an effect the other way counts as inactive or inconclusive.

Test [1] in a line: qHTS assay to identify small molecule antagonists of the estrogen related receptor (ERR) signaling pathway from Tox21 library - cell viability counter screen (AID 1224834). Note: nearly all actives have a fitted effect of over 30% in size. Note: potency is the fitted concentration of half-maximal effect. An outline of the steps:
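Cytotoxicity of test substances is gauged in the same ERR cells used for the antagonist screen, after 17.5 h of compound treatment at 37 C, by CellTiter-Fluor fluorescence measured after 30 min.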
Background: Quantitative high-throughput screening tests each substance at several concentrations.

Test [2] addresses Luciferin 4-monooxygenase (Photinus pyralis) (UniProt P08659). As to the kind of experiment: qHTS assay to identify small molecule inhibitors of firefly luciferase (AID 1224835). Note: nearly all actives have a fitted effect of over 25% in size. Note: potency is the fitted concentration of half-maximal effect. An outline of the steps:
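Inhibition of purified Photinus luciferase is measured by luminescence. Substrate levels (D-luciferin, ATP) sit at their KM values. Each compound is tested in a concentration series.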

Test [3] in a line: qHTS assay to identify small molecule agonists of the constitutive androstane receptor (CAR) signaling pathway - cell viability counter screen (AID 1224836). Note: nearly all actives have a fitted effect of over 45% in size. Note: potency is the fitted concentration of half-maximal effect. The method in brief: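 Cell viability multiplexed with the CAR agonist screen: CellTiter-Fluor fluorescence after 23 hr at 37 C. HepG2-CYP2B6-hCAR cells got compounds at 15 concentrations with PK11195 at 0.75 uM final.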

Test [4] in a line: qHTS assay to identify small molecule antagonists of the constitutive androstane receptor (CAR) signaling pathway - cell viability counter screen (AID 1224837). Note: nearly all actives have a fitted effect of over 45% in size. Note: potency is the fitted concentration of half-maximal effect. The method in brief: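 Multiplexed cytotoxicity read-out for the CAR antagonist screen: double-stable HepG2-CYP2B6-hCAR cells co-treated with 50 nM CITCO (final) and compound over 15 concentrations, incubated 23 hr, then assessed by CellTiter-Fluor fluorescence.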

Test [5] addresses Nuclear receptor subfamily 1 group I member 3 (Homo sapiens) (UniProt Q14994). In words: qHTS assay to identify small molecule antagonists of the constitutive androstane receptor (CAR) signaling pathway (AID 1224838). Note: nearly all actives have a fitted effect of over 40% in size. Note: potency is the fitted concentration of half-maximal effect. The method in brief:
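Compounds were titrated across 15 concentrations onto HepG2 cells double-stably expressing hCAR and a CYP2B6-2.2kb reporter, together with 50 nM CITCO (final). After 24 h at 37 C, luciferase activity was measured by luminescence.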

For test [6] the target is unchanged. In words: qHTS assay to identify small molecule agonists of the constitutive androstane receptor (CAR) signaling pathway (AID 1224839).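 For activation: HepG2 cells stably carrying human CAR and a CYP2B6 luciferase reporter.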 Note: nearly all actives have a fitted effect of over 15% in size. Note: potency is the fitted concentration of half-maximal effect. The method in brief:
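Luminescent ONE-Glo read-out after 24 hr, 37 C exposure of double-stable HepG2-CYP2B6-hCAR reporter cells to a 15-point compound series, in the presence of 0.75 uM PK11195 (final).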

Test [7] in a line: qHTS assay to identify small molecule antagonists of the estrogen related receptor signaling pathway with the pleiotropic PPARgamma coactivator (PGC) from Tox21 10K library - cell viability counter screen (AID 1224840; active = well fitted cell-killing curve with a large enough effect in the repeat runs, not every such curve was filed as active; note: nearly all actives have a fitted effect of over 40% in size; note: potency is the fitted concentration of half-maximal effect). An outline of the steps:
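Step one, plate 2,000 PGC/ERR cells per well; step two, incubate 6 h at 37 C/5% CO2; step three, pin-transfer compounds; step four, incubate 17.5 h; step five, add CellTiter-Fluor and read fluorescence after 30 min.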

Test [8] is described as follows: qHTS assay to identify small molecule antagonists of the estrogen related receptor signaling pathway with the pleiotropic PPARgamma coactivator (PGC) from Tox21 10K library (AID 1224841; call rule not given here; note: actives are mostly falling curves and most rising ones were filed inactive; nearly all actives have a fitted effect of over 50% in size; note: potency is the fitted concentration of half-maximal effect). The method in brief: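 Antagonism in this quantitative HTS is taken from loss of luciferase signal in PGC/ERR cells. Cells (2,000/well) are treated with compounds in DMSO after a 6 h settling period and read by One-Glo luminescence after 18 h.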

Test [9] addresses Thyrotropin receptor (Homo sapiens) (UniProt P16473). In words: qHTS assay to identify small molecule agonists of the thyroid stimulating hormone receptor (TSHR) signaling pathway (AID 1224843; calls by dose curve; note: nearly all actives have a fitted effect of over 45% in size; note: potency is the fitted concentration of half-maximal effect). The method in brief: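 HEK293 cells stably bearing the thyrotropin receptor were plated at 800 cells/well and challenged with compound (30 min, RT). Accumulated cAMP was quantified via cAMP-d2 competing for cryptate-tagged antibody.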

Test [10] can be described thus: qHTS assay to identify small molecule agonists of the hypoxia (HIF-1) signaling pathway - cell viability counter screen (AID 1224844; calls by dose curve; note: nearly all actives have a fitted effect of over 50% in size; note: potency is the fitted concentration of half-maximal effect). The method in brief:
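Tox21 10K compounds were added to HRE-bla ME-180 cells (0.5% dialyzed FBS) and incubated 17 hrs at 37C; ATP-based CellTiter-Glo luminescence then reported cell viability in the same wells.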

Test [11] can be described thus: qHTS assay to identify small molecule antagonists of the estrogen related receptor (ERR) signaling pathway from Tox21 library (AID 1224848). Note: nearly all actives have a fitted effect of over 50% in size. Note: potency is the fitted concentration of half-maximal effect. The method in brief:
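Reading was by luminescence 30 min after ONE-Glo addition. Before that, ERR cells at 2,000 per well had rested 6 h at 37 C/5% CO2 and then received pin-tooled compounds in DMSO for 18 h at 37 C.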

Test [12] in a line: qHTS assay to identify small molecule agonists of the estrogen related receptor (ERR) signaling pathway from Tox21 library (AID 1224849; calls by dose curve; note: nearly all actives have a fitted effect of over 15% in size). The following applies: ERR reporter cell line, ONE-Glo luciferase, 18 h; at 92.4 µM (top of the series) unless noted. An outline of the steps: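 Agonist signal is luciferase luminescence from an ERR reporter cell line treated 18 h at 37 C with DMSO-dissolved compounds, read 30 min after ONE-Glo addition at room temperature.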

Test [13] can be described thus: qHTS RealTime-Glo MT Cell Viability Assay in HepG2 cells - 24 hour (AID 1224867). Note: nearly all actives have a fitted effect of over 50% in size. Note: potency is the fitted concentration of half-maximal effect. An outline of the steps: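 Compound treatment began 5 h after plating HepG2 cells (600/well) with NanoLuc luciferase and prosubstrate. Plates stayed at 37 C for 40 h; luminescence was captured at six time points, 0 h through 40 h.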
A short description of test [14]: qHTS RealTime-Glo MT Cell Viability Assay in HEK293 cells - 32 hour (AID 1224868). Note: nearly all actives have a fitted effect of over 50% in size. Note: potency is the fitted concentration of half-maximal effect. The method in brief:
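Quantitative high-throughput screen of the Tox21 10K library in HEK293: cells and RealTime-Glo reagents plated together, compound added at 5 h, luminescence monitored through 40 h at 37 C.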

Test [15] in a line: A CellTox Green Cytotoxicity Assay to monitor cytotoxicity in HEK293 cells - 0 hour (AID 1224869). Note: nearly all actives have a fitted effect of over 50% in size. An outline of the steps:
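Cytotoxicity was tracked continuously in HEK293 cells by a DNA-binding dye excluded from viable cells. Compounds were transferred in DMSO 5 h after seeding; fluorescence was recorded at intervals up to 40 h.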

Test [16] is described as follows: qHTS RealTime-Glo MT Cell Viability Assay in HepG2 cells - 40 hour (AID 1224870). Note: nearly all actives have a fitted effect of over 50% in size. Note: potency is the fitted concentration of half-maximal effect. The method in brief:
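Real-time viability: cells seeded at 600 per well together with NanoLuc and cell-permeant prosubstrate, compounds added after 5 h incubation. Luminescence tracked at 0, 8, 16, 24, 32 and 40 h of exposure.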

Test [17] in a line: qHTS assay to identify small molecule agonists of the hypoxia (HIF-1) signaling pathway (AID 1224846; active = well fitted activation curve with a large enough effect in the signal ratio in the repeat runs, not every such curve was filed as active; the % refers to the signal ratio). The method in brief: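 Steps: seed ME-180 HRE-bla cells (2,000/well, 0.5% dialyzed FBS); incubate 5 hrs at 37C; pin-transfer compounds or DMSO; incubate 17 hrs; add LiveBLAzer B/G substrate CCF4-AM; measure reporter activation by FRET.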
Test [18] is described as follows: qHTS assay to identify small molecule agonists of H2AX - cell viability counter screen (AID 1224847; calls by dose curve; note: nearly all actives have a fitted effect of over 30% in size; note: potency is the fitted concentration of half-maximal effect). An outline of the steps: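 Counter-screen for viability: CellTiter-Glo ATP luminescence read after 3 h compound treatment (15-point titration, 0.76% DMSO final) of CHO-K1 cells at 37C, with 30 min room-temperature reagent incubation.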
Test [19] in a line: qHTS assay to identify small molecule agonists of the estrogen related receptor signaling pathway with the pleiotropic PPARgamma coactivator (PGC) from Tox21 10K library (AID 1224842). Note: nearly all actives have a fitted effect of over 15% in size. The method in brief: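 Luminescence from One-Glo (30 min, room temperature) measured after PGC/ERR cells had 18 h at 37 C with pinned compound (23 nL in DMSO). Cells had been seeded at 2,000 per well and pre-incubated 6 h.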

Test [20] can be described thus: qHTS assay to identify small molecule agonists of H2AX (AID 1224845; active = well fitted activation curve with a large enough effect in the signal ratio in the repeat runs, not every such curve was filed as active; the % refers to the signal ratio). An outline of the steps:
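Phospho-H2AX Ser139 measured by HTRF (ex 320 nm; em 665 and 620 nm) after 24 hr antibody incubation. Compounds, 15 concentrations, 0.76% DMSO, were applied to CHO-K1 cells for 3hr at 37C before lysis.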
% is set by controls: 0 for no effect and ±100 for the full control effect.

Sequence of Nuclear receptor subfamily 1 group I member 3 (Homo sapiens) (Q14994 whole entry, looked up): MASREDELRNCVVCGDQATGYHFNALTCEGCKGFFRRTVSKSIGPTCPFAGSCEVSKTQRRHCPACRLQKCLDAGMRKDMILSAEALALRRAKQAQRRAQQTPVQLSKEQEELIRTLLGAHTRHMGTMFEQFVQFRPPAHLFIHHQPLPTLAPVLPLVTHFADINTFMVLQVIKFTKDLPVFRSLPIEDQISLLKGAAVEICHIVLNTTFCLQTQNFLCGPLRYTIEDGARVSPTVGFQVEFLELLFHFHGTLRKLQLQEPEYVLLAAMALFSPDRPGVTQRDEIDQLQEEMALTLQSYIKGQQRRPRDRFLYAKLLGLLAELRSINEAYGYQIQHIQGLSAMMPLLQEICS
Sequence of Luciferin 4-monooxygenase (Photinus pyralis) (P08659 whole entry, looked up): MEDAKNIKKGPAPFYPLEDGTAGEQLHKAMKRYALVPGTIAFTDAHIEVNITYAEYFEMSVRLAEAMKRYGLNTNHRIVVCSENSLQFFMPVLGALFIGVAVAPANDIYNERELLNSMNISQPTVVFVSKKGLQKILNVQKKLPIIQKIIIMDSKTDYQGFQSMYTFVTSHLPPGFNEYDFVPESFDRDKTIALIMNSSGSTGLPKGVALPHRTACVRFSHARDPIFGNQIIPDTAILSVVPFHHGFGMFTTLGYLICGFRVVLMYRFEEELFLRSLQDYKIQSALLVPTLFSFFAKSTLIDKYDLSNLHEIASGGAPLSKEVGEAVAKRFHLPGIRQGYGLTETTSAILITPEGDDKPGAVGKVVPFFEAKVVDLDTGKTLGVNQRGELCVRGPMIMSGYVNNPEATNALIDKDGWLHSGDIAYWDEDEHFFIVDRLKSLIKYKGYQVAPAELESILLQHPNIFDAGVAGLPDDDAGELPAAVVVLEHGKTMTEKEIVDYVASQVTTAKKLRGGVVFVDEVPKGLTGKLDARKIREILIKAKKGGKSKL
Sequence of Thyrotropin receptor (Homo sapiens) (P16473 whole entry, looked up): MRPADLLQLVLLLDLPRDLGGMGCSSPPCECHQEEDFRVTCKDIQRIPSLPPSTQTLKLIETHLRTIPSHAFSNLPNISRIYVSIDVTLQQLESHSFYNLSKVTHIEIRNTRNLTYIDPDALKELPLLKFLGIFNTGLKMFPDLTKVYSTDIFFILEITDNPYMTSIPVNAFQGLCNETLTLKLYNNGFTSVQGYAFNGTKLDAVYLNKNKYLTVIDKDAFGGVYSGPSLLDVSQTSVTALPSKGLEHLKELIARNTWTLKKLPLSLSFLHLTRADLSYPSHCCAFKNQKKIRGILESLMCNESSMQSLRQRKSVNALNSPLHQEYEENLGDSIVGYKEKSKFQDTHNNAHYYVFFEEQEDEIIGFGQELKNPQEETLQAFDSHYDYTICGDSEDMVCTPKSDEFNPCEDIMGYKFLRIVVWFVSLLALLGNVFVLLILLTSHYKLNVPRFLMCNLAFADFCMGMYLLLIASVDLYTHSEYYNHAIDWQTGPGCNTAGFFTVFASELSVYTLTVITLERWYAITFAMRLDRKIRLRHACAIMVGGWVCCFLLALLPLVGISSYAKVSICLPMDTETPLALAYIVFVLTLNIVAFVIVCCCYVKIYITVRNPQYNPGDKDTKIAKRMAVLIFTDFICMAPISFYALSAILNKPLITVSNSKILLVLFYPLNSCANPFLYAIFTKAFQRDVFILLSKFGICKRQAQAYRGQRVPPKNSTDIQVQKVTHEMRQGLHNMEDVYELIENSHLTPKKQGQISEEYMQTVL

For the molecule `C=CC(=O)OCC(COC(=O)C=C)(COC(=O)C=C)COC(=O)C=C`, the Potency in [1] was 9.69 µM (active); in test [3], 15.4 µM (active); in test [4], 8.63 µM (active); in test [5], 8.63 µM (active); in test [7], 5.45 µM (active); in test [8], 13.7 µM (active). Also, the Potency in [9] is 8.63 µM (active); in [10], 6.92 µM (active); in test [11] it was 13.7 µM (active); in test [13], 6.16 µM (active); in [14], 3.89 µM (active); in test [16], 5.49 µM (active). Besides, the Potency result in test [2], in test [6] and in test [15] was “inactive” throughout. The activity change, positive = activation in test [12] was -79.4%.

Take `N#Cc1ccc(O)cc1`: the Potency entry in test [1], in test [2], in [3], in test [4], in test [5] and in test [6] was “inactive” in each case. For the same molecule, the Potency result in test [7], in test [9], in [10], in test [18], in test [13] and in test [14] was “inactive” each time. Further, the Potency result in [15] and in test [16] was “inactive” in each case. Moreover, the molecule was called inactive in test [17].

As for `COC12CC[C@@]3(C[C@@H]1C(C)(O)C(C)(C)C)[C@H]1Cc4ccc(O)c5c4[C@@]3(CCN1CC1CC1)[C@H]2O5` (stereo not given in full), the Potency in test [1] is 27.1 µM (active); in test [3], 43 µM (active); in test [4], 54.1 µM (active); in test [5], 48.2 µM (active); in test [7], 43 µM (active); in test [8], 60.7 µM (active). The Potency was 34.4 µM (active) in [10]; 28.2 µM (active) in test [18]; 27.1 µM (active) in [11]; 43.4 µM (active) in test [13]; 48.6 µM (active) in [16]. In addition, the Potency entry in test [2], in [6], in test [19], in [9] and in test [15] was “inactive” each time.

On to `C[C@]12CC[C@@H]3c4ccc(OC(=O)N(CCCl)CCCl)cc4CC[C@H]3[C@@H]1CC[C@@H]2O`, for which the Potency entry in test [1], in test [2], in [3], in test [4], in test [5] and in test [6] was “inactive” in each case. The Potency entry in test [7], in test [19], in [9], in test [10], in test [20] and in test [11] was “inactive” each time. The Potency entry in test [13], in test [14], in test [15] and in [16] was “inactive” throughout. In addition, the activity change, positive = activation in test [12] is -21.8% [at 42.5 µM].

For the molecule `Oc1cccc(-c2ccccc2)c1`, the Potency result in test [1], in test [3], in test [4], in test [5], in test [7] and in test [8] was “inactive” throughout. The Potency entry in [9], in [10], in test [20], in test [11], in [13] and in [15] was “inactive” throughout. Also, the Potency entry in test [16] is “inactive”. In addition, the Potency was 35.6 µM (active) in test [2] and 54.5 µM (active) in test [6]. Also, the molecule was called inactive in test [17].

With `CCS(=O)(=O)c1cccnc1S(=O)(=O)NC(=O)Nc1nc(OC)cc(OC)n1`, the Potency result in test [1], in test [2], in test [3], in test [4], in test [5] and in test [7] was “inactive” throughout. The Potency result in test [9], in test [10], in test [20], in test [11], in test [13] and in test [16] was “inactive” each time. Also, the Potency in test [6] was 54.5 µM (active). For the same molecule, in [17], the call was inactive. In addition, the activity change, positive = activation in [12] was 6.39%.
